Test results from PubChem BioAssay (NCATS).
Several values for one entry are separate records, joined by “and”; a condition that tells them apart may be missing. Equal values may be shown once. Records with an inconclusive call do not appear. Activity calls are given as the source filed them. Unless noted, calls come from the whole dose curve; as a rule, active = well fitted curve in the direction sought with a large enough effect; inconclusive = small, poorly fitted or top-dose-only effect, or another doubt; inactive = no such curve, though single readings can be large; an effect the other way counts as inactive or inconclusive.

Legend:
[1] = target: Glutaminase kidney isoform, mitochondrial (Homo sapiens) (UniProt O94925); test: qHTS for Inhibitors of Glutaminase (GLS): LOPAC Validation (AID 624146); note: nearly all actives have a fitted effect of over 60% in size; note: potency is the fitted concentration of half-maximal effect
Outline: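 Assay buffer: 45 mM KH2PO4 pH 8.2, 0.02% Tween-20. hKGA acts on L-glutamine (1 mM solution added); product glutamate is reported by an oxidase/peroxidase Amplex Red coupling, with fluorescence taken at baseline and 30 min.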

[2] = qHTS of Trypanosoma Brucei Inhibitors: LOPAC Validation (AID 624147); note: 0% is about no effect
Outline: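 Screened from lowest to highest concentration, compounds were pinned into TbPYK/substrate mixtures, and ADP (130 uM final) was added. Plates sat at room temperature for 45 min prior to Kinase-Glo Plus detection by luminescence.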

[3] = target: Glucagon-like peptide 1 receptor (Homo sapiens) (UniProt P43220); test: qHTS of GLP-1 Receptor Agonists: LOPAC Validation (AID 624148);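 note: luminescence from a luciferase reporter switched on by cAMP; 0% is about no effect; higher luminescence signal means agonism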
Outline: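 Agonism scored as increased luciferase luminescence driven by cAMP in HEK293 clones carrying GLP-1R. Cells settled 12 hours, received compound for 4-6 hr at 37 deg C, 5% CO2, and were read after 12 min detection reagent at RT.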

[4] = qHTS of Nrf2 Activators: LOPAC Validation (AID 624149); note: 0% is about no effect
Outline: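 AREc32_Fluc cells, 1000/well, OPTI-MEM + 5% FBS, o/n 37 deg C 5% CO2; compound pin-transfer, 24 hr 37 deg C; Steady-Glo 30 min RT, luminescence read.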

[5] = S16 Schwann cell PMP22 intronic element beta-lactamase assay (AID 624044; calls by dose curve;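 note: 0% = DMSO and -100% = potassium clavulanate positive control; nearly all actives have a fitted effect of over 15% in size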)
Outline: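 Beta-lactamase reporter under a PMP22 intronic regulatory element in stable S16 rat Schwann cells; 24 h compound exposure. 460 nm blue signal normalized between DMSO (0%) and potassium clavulanate, with 535 nm FRET tracking viability; curves classed by r2 and response.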

[6] = HTS Assay for Allosteric Antagonists of the Human D2 Dopamine Receptor: Hit Validation in HTRF (AID 624455); note: % is set by controls: 0 for no effect and ±100 for the full control effect
Outline: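 HTRF read-out; cells stably expressing D1 receptor; hits scored for inhibition of D1-mediated response. Primary screen: calcium flux, force-coupled inducible Hek293 Trex D2 line, antagonism vs EC80 dopamine.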

[7] = S16 Schwann cell PMP22 intronic element firefly luciferase assay (AID 624032);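 note: plate controls were DMSO for no effect and PTC124 positive control mean for full effect; nearly all actives have a fitted effect of over 30% in size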
Outline: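 Luciferase reporter of PMP22 intronic-element expression in stably transfected S16 rat Schwann cells, read by ONE-Glo luminescence after 24 h compound exposure at 37 C. Activity scaled between DMSO (0%) and positive-control PTC124; concentration-effect curves quality-classified.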

[8] = qHTS assay for small molecule agonists of the antioxidant response element (ARE) signaling pathway (AID 651741; active = well fitted activation curve with a large enough effect in the signal ratio; the % refers to the signal ratio; note: potency is the fitted concentration of half-maximal effect; for activation: % of control where 0% means no effect)
Outline: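 Agonist activity is measured as ARE-driven beta-lactamase expression in a stable HepG2 reporter line, using 16 h compound treatment at 37 C and a FRET substrate fluorescence readout after 2 h.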

[9] = qHTS assay for small molecule activators of the p53 signaling pathway (AID 651743; active = well fitted activation curve with a large enough effect in the signal ratio, not every such curve was filed as active; the % refers to the signal ratio; note: % of control where 0% means no effect); conditions: HCT-116 p53RE-bla, beta-lactamase FRET ratio, 16 h; activation: stronger effect = higher value
Outline: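 A beta-lactamase reporter under p53 response element control, stably carried by HCT-116 cells, reported pathway activation. Test compounds were applied for 16 hours at 37 C, and fluorescence was measured 2 hours after adding the B/G FRET substrate.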

[10] = qHTS assay for environmental chemicals that activate the Aryl hydrocarbon Receptor (AhR) signaling pathway (AID 651777); conditions: 1A2-DRE human hepatoma cells, luciferase, 24 h; activation: stronger effect = higher value; note: nearly all actives have a fitted effect of over 15% in size; note: potency is the fitted concentration of half-maximal effect; for activation: % of control where 0% means no effect
Outline: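 Following a 24 hr incubation with test chemicals at 37 C and 5% CO2, 1A2-DRE human hepatoma cells received One-Glo reagent; after 30 min at room temperature, luciferase output reflected CYP1A2 induction via AhR.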

[11] = qHTS Assay for Identification of Small Molecule Antagonists for NFkB Signaling Pathway. (AID 624479; calls by dose curve;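 note: pathway stimulated with TNF alpha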; note: potency is the fitted concentration of half-maximal effect)
[12] = Cell Proliferation Assay against the HBL1 Cell Line (AID 651646); conditions: HBL1 DLBCL cells; at 46.1 µM (top of the series) unless noted;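 note: cells exposed to compound for 48 h before reading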
Outline: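 CellTiter-Glo luminescence after 48 h compound exposure at 37C gives percent activity, with DMSO as 100% and 9.2 uM bortezomib final as 0%. Cells: 500 log-phase HBL1 per well, RPMI plus 5% FBS.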

[13] = Cell Proliferation Assay against the TMD8 Cell Line (Caspase readout at 16 hrs) (AID 651712);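 note: 0% = DMSO and 100% = 9.2 µM bortezomib caspase activation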
Outline: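 Caspase-Glo luminescence measured apoptosis after a 16 h, 37 C compound exposure of TMD8 cells (500 cells/well, 5% FBS RPMI). DMSO set 0% and bortezomib at 9.2 uM final set 100% activity.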

[14] = Cell Proliferation Assay against the TMD8 Cell Line (Caspase readout at 8 hrs) (AID 651713);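 note: 0% = DMSO and 100% = 9.2 µM bortezomib caspase signal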
Outline: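 Apoptosis readout: caspase 3/7 luminescence (Caspase-Glo), 15 min RT. Cells: TMD8, 500/well, RPMI + 5% FBS, no phenol red. Exposure 8 h, 37C. % activity vs DMSO = 0, bortezomib 9.2 uM final = 100.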

[15] = qHTS assay for small molecule activators of the nuclear factor-kappa B (NF-kB) signaling pathway (AID 651749; active = well fitted activation curve with a large enough effect in the signal ratio; the % refers to the signal ratio; note: % of control where 0% means no effect); conditions: NF-kB-bla ME-180 cells, beta-lactamase FRET ratio, 16 h; stronger effect = higher value
Outline: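 FRET-based beta-lactamase detection in ME-180 cells reports NF-kB response-element-driven transcription following overnight (16 hr) compound treatment.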

[16] = target: Tumor necrosis factor (Homo sapiens) (UniProt P01375); test: qHTS assay to identify small molecules that stimulate Tumor Necrosis Factor-alpha (TNF-alpha) secretion (AID 651757; active = well fitted curve in the direction sought with a large enough effect in the signal ratio; the % refers to the signal ratio; note: 0% is about no effect)
Outline: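 THP-1 cells, 3000/well; compound 17 hrs, 37 C; add cryptate/XL665 anti-TNF-alpha antibody pair; 3 hr RT; TR-FRET (HTRF) read of secreted TNF-alpha. Quantitative HTS format.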

[17] = Cytotoxicity counterscreen for NFkB agonists and antagonists (AID 624476);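 note: cells exposed to compound for 48 hours; % is set by controls: 0 for no effect and ±100 for the full control effect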

Glucagon-like peptide 1 receptor (Homo sapiens), sequence (P43220 whole entry, looked up): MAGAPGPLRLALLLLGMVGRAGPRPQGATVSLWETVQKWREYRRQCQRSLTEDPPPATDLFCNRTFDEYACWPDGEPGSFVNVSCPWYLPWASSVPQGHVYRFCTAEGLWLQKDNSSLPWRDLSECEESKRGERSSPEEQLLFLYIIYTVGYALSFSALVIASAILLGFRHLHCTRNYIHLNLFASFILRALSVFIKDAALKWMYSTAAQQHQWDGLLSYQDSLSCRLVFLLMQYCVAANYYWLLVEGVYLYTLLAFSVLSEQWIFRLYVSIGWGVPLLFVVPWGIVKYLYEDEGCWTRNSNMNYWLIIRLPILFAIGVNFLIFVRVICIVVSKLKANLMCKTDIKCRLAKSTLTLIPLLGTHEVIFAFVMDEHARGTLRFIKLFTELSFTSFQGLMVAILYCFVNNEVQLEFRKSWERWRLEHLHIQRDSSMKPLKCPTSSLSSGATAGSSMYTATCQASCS
Glutaminase kidney isoform, mitochondrial (Homo sapiens), sequence (O94925 whole entry, looked up, canonical isoform): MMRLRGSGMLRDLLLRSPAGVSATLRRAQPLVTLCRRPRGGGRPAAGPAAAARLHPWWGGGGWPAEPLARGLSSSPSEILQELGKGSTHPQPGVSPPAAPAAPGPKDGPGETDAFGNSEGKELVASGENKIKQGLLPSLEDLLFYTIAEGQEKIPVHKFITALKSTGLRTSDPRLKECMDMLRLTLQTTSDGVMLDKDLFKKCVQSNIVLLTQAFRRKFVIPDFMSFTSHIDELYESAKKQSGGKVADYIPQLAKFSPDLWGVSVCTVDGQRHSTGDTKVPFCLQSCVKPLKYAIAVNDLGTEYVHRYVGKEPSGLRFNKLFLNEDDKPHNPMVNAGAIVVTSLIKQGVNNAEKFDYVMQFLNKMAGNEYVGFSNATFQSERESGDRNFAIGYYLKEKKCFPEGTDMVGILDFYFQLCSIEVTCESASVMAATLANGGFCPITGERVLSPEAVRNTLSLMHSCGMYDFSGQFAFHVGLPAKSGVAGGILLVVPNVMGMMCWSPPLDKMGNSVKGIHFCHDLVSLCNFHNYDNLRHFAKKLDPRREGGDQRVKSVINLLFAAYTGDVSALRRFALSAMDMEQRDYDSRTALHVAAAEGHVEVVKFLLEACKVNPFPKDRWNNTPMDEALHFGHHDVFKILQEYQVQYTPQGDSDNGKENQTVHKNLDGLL
Tumor necrosis factor (Homo sapiens), sequence (P01375 whole entry, looked up): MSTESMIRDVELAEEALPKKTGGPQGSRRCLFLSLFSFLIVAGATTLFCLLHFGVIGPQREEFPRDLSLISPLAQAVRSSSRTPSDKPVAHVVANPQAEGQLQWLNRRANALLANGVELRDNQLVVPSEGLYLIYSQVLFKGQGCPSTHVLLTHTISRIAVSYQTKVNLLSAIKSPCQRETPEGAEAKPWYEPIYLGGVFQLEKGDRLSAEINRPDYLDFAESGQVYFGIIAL

O=C1NC(=O)C(c2ccccc2[N+](=O)[O-])=C1Nc1ccc(O)c(Cl)c1
inactive: Potency [2] | outcome [3] | outcome [4]
active: Potency [1] 10 µM

Cc1c(OCC(F)(F)F)ccnc1CS(=O)c1nc2ccccc2[nH]1 (stereo unspecified)
inactive: Potency [5] | Potency [2] | outcome [3] | outcome [4] | outcome [6]

CNC[C@H](O)c1ccc(O)c(O)c1
active: Potency [8] 48.6 µM
inactive: Potency [7] | Potency [1] | Potency [2] | outcome [4] | activation [9] 1.2% | activation [10] -0.576%

O=c1oc2cc(O)ccc2s1
inactive: Potency [7] | Potency [5]

S=c1nc[nH]c2nc[nH]c12
54.4% [at 92.2 µM]: viability, percent of control [12]
inactive: Potency [11] | Potency [13] | Potency [14]

O=c1c(O)c(-c2ccc(O)cc2O)oc2cc(O)cc(O)c12
inactive: Potency [2] | outcome [3] | outcome [4] | outcome [6] | activation [9] -1.48% | activation [10] 4.65%

Nc1nc(N)c(N=O)c(OCC2CCCCC2)n1
inactive: Potency [1] | Potency [2] | outcome [3] | outcome [4] | outcome [6]

Cc1cc(O)c2c(c1)C(=O)c1cc(O)cc(O)c1C2=O
inactive: outcome [3] | outcome [4] | outcome [6] | activation [15] 0.85% and -1.63%
active: Potency [10] 44.7 µM

CC(=O)Nc1ccc(O)cc1
inactive: Potency [8] | Potency [16] | activation [10] 1.7% and -0.186%

O=C(CCc1ccc(O)cc1)c1c(O)cc(O)cc1O
inactive: Potency [2] | outcome [3] | outcome [4] | outcome [6]

Oc1ccc2ccccc2c1SSc1c(O)ccc2ccccc12
inactive: outcome [3] | outcome [4] | outcome [6]

CCOC(=O)C(C)Oc1cccc2c(=O)n(CC(=O)Nc3ccc4c(c3)OCCO4)ccc12 (stereo unspecified)
inactive: Potency [1] | Potency [2] | outcome [3] | outcome [4] | outcome [6] | Potency [17] | Potency [11] | Potency [13] | Potency [14]
108%: viability, percent of control [12]

NC(=NCc1ccccc1)NC(=O)c1nc(Cl)c(N)nc1N
inactive: Potency [1] | Potency [2] | outcome [3] | outcome [4] | outcome [6]

Cc1nc(Nc2ncc(C(=O)Nc3c(C)cccc3Cl)s2)cc(N2CCN(CCO)CC2)n1
27.1%: viability, percent of control [12]
inactive: Potency [14]
active: Potency [11] 16.8 µM

CN(C)CCCC1(c2ccc(F)cc2)OCc2cc(C#N)ccc21 (stereo unspecified)
inactive: Potency [1] | Potency [2] | outcome [3] | outcome [4] | outcome [6]

CC(=O)O[C@H]1C(=O)[C@@]2(C)C([C@H](OC(=O)c3ccccc3)[C@]3(O)C[C@H](OC(=O)[C@H](O)[C@@H](NC(=O)c4ccccc4)c4ccccc4)C(C)=C1C3(C)C)[C@]1(OC(C)=O)CO[C@@H]1C[C@@H]2O (stereo partly specified)
inactive: Potency [1] | Potency [2] | outcome [3] | outcome [4] | outcome [6]

COc1cc2c(cc1OC)C1CC(=O)C(CC(C)C)CN1CC2 (stereo unspecified)
inactive: Potency [2] | outcome [3] | outcome [4]

Nc1ccn([C@@H]2O[C@H](CO)[C@@H](O)C2O)c(=O)n1 (stereo partly specified)
inactive: Potency [1] | Potency [2] | outcome [3] | outcome [4] | outcome [6]

Nc1nc(OCc2ccccc2)c2[nH]cnc2n1
inactive: Potency [1] | Potency [2] | outcome [3] | outcome [4] | outcome [6]

COc1cc2nc(N3CCN(C(=O)C4CCCO4)CC3)nc(N)c2cc1OC (stereo unspecified)
inactive: Potency [1] | Potency [2] | outcome [3] | outcome [4] | outcome [6]

CC1(C)C(=O)N(CCN2CCC(C(=O)c3ccc(F)cc3)CC2)c2ccccc21
inactive: Potency [2] | outcome [3] | outcome [4] | outcome [6]

O=c1c(O)c(-c2cc(O)c(O)c(O)c2)oc2cc(O)cc(O)c12
inactive: outcome [3] | outcome [4] | outcome [6]
